± gives the standard deviation of the averaged measurements.
Columns and labels:
IL-6-GFP PC-9GR = experiment: cell viability (CCK-8 OD) relative to DMSO control (fraction of control); higher = more viable cells; settings: compound concentration: 10 uM; treatment time: 48 h
Outline: (§1)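 Each well's viability is its CCK-8 optical density divided by that of the vehicle control well. The cells, PC-9 and PC-9GR lung cancer lines overexpressing IL-6-GFP from a lentiviral construct, were seeded at 3000 cells/well in 96-well plates and exposed for 48 h to each compound of a purchased 510-compound library at a final 10 μM, in two independent replicates.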

IL-6-GFP PC-9 = experiment: as above; settings: compound concentration: 10 uM; treatment time: 48 h
Outline: as §1

Row | SMILES | cell viability (IL-6-GFP PC-9GR) | cell viability (IL-6-GFP PC-9)
1 | CC[N+](CC)(CC)CCOc1cccc(OCC[N+](CC)(CC)CC)c1OCC[N+](CC)(CC)CC.[I-].[I-].[I-] [Gallamine Triethiodide] | 1.34 ± 0.31 | 1.202 ± 0.0034
2 | Cl.c1ccc(CN(CC2=NCCN2)c2ccccc2)cc1 [Antazoline HCl] | 0.998 ± 0.082 | 1.31 ± 0.11
3 | CC(C(=O)O)c1ccc(CC2CCCC2=O)cc1 (configuration not stated) [Loxoprofen] | 1.04 ± 0.028 | 1.29 ± 0.05
4 | CC(=O)OC1CCC2(C)C(=CCC3C2CCC2(C)C(c4cccnc4)=CCC32)C1 (configuration not stated) [Abiraterone Acetate] | 1.48 ± 0.41 | 0.929 ± 0.21
5 | CC1(C)OC2CC3C4CCC5=CC(=O)C=CC5(C)C4C(O)CC3(C)C2(C(=O)CO)O1 (configuration not stated) [Desonide] | 0.804 ± 0.24 | 0.683 ± 0.22
6 | CC(=O)Oc1ccccc1C(=O)O [Aspirin] | 1.05 ± 0.027 | 1.23 ± 0.12
7 | CC(Oc1cc(-c2cnn(C3CCNCC3)c2)cnc1N)c1c(Cl)ccc(F)c1Cl (configuration not stated) | 0.43 ± 0.21 | 0.529 ± 0.15
8 | COc1c(-c2ccc3cc(NS(C)(=O)=O)ccc3c2)cc(-n2ccc(=O)[nH]c2=O)cc1C(C)(C)C [Dasabuvir(ABT-333)] | 0.7838 ± 0.0059 | 0.9253 ± 0.0086
9 | COc1cccc2c1C(=O)c1c(O)c3c(c(O)c1C2=O)CC(O)(C(=O)CO)CC3OC1CC(N)C(O)C(C)O1.Cl (configuration not stated) [Epirubicin HCl] | 0.141 ± 0.14 | 0.1407 ± 0.00071
10 | CC(Cn1ccc(-c2ccc(C#N)c(Cl)c2)n1)NC(=O)c1cc(C(C)O)[nH]n1 (configuration not stated) [Darolutamide (ODM-201)] | 0.858 ± 0.18 | 0.962 ± 0.21
11 | C/C=C1/C2C=C(C)CC1(N)c1ccc(=O)[nH]c1C2 (single isomer, unassigned; (-)) [(-)-Huperzine A (HupA)] | 1.17 ± 0.37 | 1.29 ± 0.053
12 | CCCCC1C(=O)N(c2ccccc2)N(c2ccccc2)C1=O [Phenylbutazone] | 1.34 ± 0.094 | 1.25 ± 0.053
13 | CC(C)Cn1cnc2c(N)nc3ccccc3c21 [Imiquimod] | 0.774 ± 0.57 | 1 ± 0.24
14 | COC1CC2CCC(C)C(O)(O2)C(=O)C(=O)N2CCCCC2C(=O)OC(C(C)CC2CCC(OC(=O)C(C)(CO)CO)C(OC)C2)CC(=O)C(C)/C=C(\C)C(O)C(OC)C(=O)C(C)CC(C)/C=C/C=C/C=C/1C (configuration not stated) | 0.524 ± 0.54 | 0.698 ± 0.12
15 | CC(N)c1ccc(C(=O)Nc2ccnc3[nH]ccc23)cc1.Cl.Cl (configuration not stated) | 0.973 ± 0.42 | 0.74 ± 0.23
16 | O=C(O)c1cc(-c2ccc(F)cc2F)ccc1O [Diflunisal] | 0.789 ± 0.23 | 1.15 ± 0.15
17 | CC(C)c1c(C(=O)Nc2ccccc2)c(-c2ccccc2)c(-c2ccc(F)cc2)n1CCC(O)CC(O)CC(=O)O (configuration not stated) [atorvastatin] | 0.904 ± 0.21 | 0.866 ± 0.015
18 | O=c1oc2cc(O)ccc2s1 [Tioxolone] | 1.06 ± 0.041 | 1.121 ± 0.0078
19 | Cc1cc(C(C)(C)C)cc(C)c1CC1=NCCN1 [Xylometazoline] | 0.674 ± 0.26 | 1.08 ± 0.14

Row | SMILES | cell viability (IL-6-GFP PC-9GR) | cell viability (IL-6-GFP PC-9)
20 | CS(=O)(=O)CCNCc1ccc(-c2ccc3ncnc(Nc4ccc(OCc5cccc(F)c5)c(Cl)c4)c3c2)o1.Cc1ccc(S(=O)(=O)O)cc1.Cc1ccc(S(=O)(=O)O)cc1 | 1.18 ± 0.056 | 0.708 ± 0.033
21 | CCCCC1(COC(=O)CCC(=O)O)C(=O)N(c2ccccc2)N(c2ccccc2)C1=O [Suxibuzone] | 0.768 ± 0.21 | 1.07 ± 0.21
22 | Cc1c(C(=O)Nc2ccc(N3CC(C)OC(C)C3)nc2)cccc1-c1ccc(OC(F)(F)F)cc1 (configuration not stated) [Sonidegib (Erismodegib, NVP-LDE225)] | 1.05 ± 0.049 | 1.0769 ± 0.001
23 | CN(C)c1cc(CNCC(C)(C)C)c(O)c2c1CC1CC3C(N(C)C)C(O)=C(C(N)=O)C(=O)C3(O)C(O)=C1C2=O.Cc1ccc(S(=O)(=O)O)cc1 (configuration not stated) [Omadacycline tosylate] | 1.02 ± 0.039 | 1.3 ± 0.11
24 | CC(C)Cc1ccc(C(C)C(=O)OCc2ccccn2)cc1 (configuration not stated) [Ibuprofen piconol] | 1.43 ± 0.54 | 1.17 ± 0.096
25 | Cc1ccc(C(=O)Nc2ccc(CN3CCN(C)CC3)c(C(F)(F)F)c2)cc1C#Cc1cnc2cccnn12 | 0.464 ± 0.3 | 0.378 ± 0.19
26 | Cc1ccc(C(C)C)c(O)c1 [Thymol] | 0.9 ± 0.16 | 1.08 ± 0.2
27 | CC(C)(C)c1nc(-c2cccc(NS(=O)(=O)c3c(F)cccc3F)c2F)c(-c2ccnc(N)n2)s1.CS(=O)(=O)O [Dabrafenib Mesylate] | 0.922 ± 0.18 | 0.921 ± 0.19
28 | COc1cc2nccc(Oc3ccc(NC(=O)C4(C(=O)Nc5ccc(F)cc5)CC4)cc3)c2cc1OC.O=C(O)CC(O)C(=O)O [Cabozantinib malate (XL184)] | 0.81 ± 0.13 | 0.958 ± 0.062
29 | CC1(C)CCC(CN2CCN(c3ccc(C(=O)NS(=O)(=O)c4ccc(NCC5CCOCC5)c([N+](=O)[O-])c4)c(Oc4cnc5[nH]ccc5c4)c3)CC2)=C(c2ccc(Cl)cc2)C1 [Venetoclax (ABT-199, GDC-0199)] | 0.907 ± 0.17 | 1.03 ± 0.15
30 | CC(C)C(=O)Nc1ccc([N+](=O)[O-])c(C(F)(F)F)c1 [Flutamide] | 1.18 ± 0.054 | 1.2 ± 0.53
31 | CN(C)C/C=C/C(=O)Nc1cc2c(Nc3ccc(F)c(Cl)c3)ncnc2cc1OC1CCOC1 (configuration not stated) [Afatinib (BIBW2992)] | 0.542 ± 0.058 | 0.294 ± 0.038
32 | CC(C)(C#N)c1cc(Cn2cncn2)cc(C(C)(C)C#N)c1 [Anastrozole] | 1.15 ± 0.045 | 1.01 ± 0.078
33 | O=c1[nH]c(=O)n(C2CC(O)C(CO)O2)cc1F (configuration not stated) [Floxuridine] | 0.681 ± 0.02 | 0.808 ± 0.25
34 | Cc1ccc(-c2cc(C(F)(F)F)nn2-c2ccc(S(N)(=O)=O)cc2)cc1 [Celecoxib] | 1.13 ± 0.057 | 1.09 ± 0.051
35 | CC(=O)OCC(CCn1cnc2cnc(N)nc21)COC(C)=O [Famciclovir] | 1.32 ± 0.15 | 1.26 ± 0.18
36 | CC1(C)C2CCC1(C)C(O)C2 (configuration not stated) [Borneol] | 1.27 ± 0.36 | 0.778 ± 0.016
37 | O=C(O)Cc1ccccc1Nc1c(Cl)cccc1Cl [Diclofenac acid] | 1.07 ± 0.24 | 1.12 ± 0.17
38 | O=C(O)CCCCC1CCSS1 (stereo not drawn) [(+)-α-Lipoic acid] | 1.26 ± 0.2 | 1.21 ± 0.024

Row | SMILES | cell viability (IL-6-GFP PC-9GR) | cell viability (IL-6-GFP PC-9)
39 | Nc1nc(=O)c2c(CCc3ccc(C(=O)NC(CCC(=O)[O-])C(=O)[O-])cc3)c[nH]c2[nH]1.[Na+].[Na+] (configuration not stated) [Pemetrexed] | 0.483 ± 0.064 | 0.635 ± 0.1
40 | CC(C(=O)O)c1ccc(C(=O)c2ccccc2)s1 (configuration not stated) [Tiaprofenic acid] | 0.905 ± 0.037 | 1.04 ± 0.17
41 | CC1=C(/C=C/C(C)=C/C=C/C(C)=C/C(=O)O)C(C)(C)CCC1 [Tretinoin] | 1.45 ± 0.45 | 1.03 ± 0.15
42 | COc1cc2c(Nc3ccc(Br)cc3F)ncnc2cc1OCC1CCN(C)CC1 [Vandetanib (ZD6474)] | 0.578 ± 0.024 | 0.551 ± 0.059
43 | CC1CNc2c(cccc2S(=O)(=O)NC(CCCNC(=N)N)C(=O)N2CCC(C)CC2C(=O)O)C1.O (configuration not stated) [Argatroban Monohydrate] | 1.49 ± 0.35 | 1.12 ± 0.23
44 | NC1CCCCC1N.O=C([O-])C(=O)[O-].[Pt+2] (configuration not stated) [Oxaliplatin] | 0.678 ± 0.016 | 1.2 ± 0.099
45 | CCC1(O)CC2CN(CCc3c([nH]c4ccccc34)C(C(=O)OC)(c3cc4c(cc3OC)N(C=O)C3C(O)(C(=O)OC)C(OC(C)=O)C5(CC)C=CCN6CCC43C65)C2)C1.O=S(=O)(O)O (configuration not stated) [Vincristine sulfate] | 0.587 ± 0.086 | 0.553 ± 0.11
46 | CC#CC(=O)N1CCCC1c1nc(-c2ccc(C(=O)Nc3ccccn3)cc2)c2c(N)nccn12 (configuration not stated) [Acalabrutinib (ACP-196)] | 1.04 ± 0.36 | 0.78 ± 0.084
47 | O=c1[nH]c(=O)n(C2CCCO2)cc1F (configuration not stated) | 1.11 ± 0.023 | 1.01 ± 0.013
48 | Nc1nc(Cl)nc2c1ncn2C1OC(CO)C(O)C1F (configuration not stated) [Clofarabine] | 0.5 ± 0.013 | 0.337 ± 0.13
49 | O=C(/C=C/c1ccc(O)c(O)c1)OC(Cc1ccc(O)c(O)c1)C(=O)O (configuration not stated) [Rosmarinic acid] | 1.12 ± 0.24 | 1.14 ± 0.059
50 | O=C(Nc1cnn2ccc(N3CCCC3c3cc(F)ccc3F)nc12)N1CCC(O)C1.O=S(=O)(O)O (configuration not stated) [Larotrectinib (LOXO-101) sulfate] | 0.802 ± 0.05 | 1.14 ± 0.12
51 | Cc1c(-c2ccc(-c3ccccc3F)cc2)nc2ccc(F)cc2c1C(=O)O [Brequinar] | 0.402 ± 0.11 | 0.42356 ± 0.00032
52 | NCCc1c[nH]cn1 [Histamine] | 1.05 ± 0.16 | 1.29 ± 0.22
53 | CC12CCC3c4ccc(O)cc4CC(CCCCCCCCCS(=O)CCCC(F)(F)C(F)(F)F)C3C1CCC2O (configuration not stated) [Fulvestrant] | 1.14 ± 0.072 | 1.024 ± 0.0045
54 | CC(=O)O.CCNC(=O)C1CCCN1C(=O)C(CCCNC(=N)N)NC(=O)C(CC(C)C)NC(=O)C(CC(C)C)NC(=O)C(Cc1ccc(O)cc1)NC(=O)C(CO)NC(=O)C(Cc1c[nH]c2ccccc12)NC(=O)C(Cc1c[nH]cn1)NC(=O)C1CCC(=O)N1 (configuration not stated) [Leuprolide Acetate] | 1.16 ± 0.31 | 1.28 ± 0.073
55 | OCc1ccccc1OC1OC(CO)C(O)C(O)C1O (configuration not stated) [Salicin] | 1.49 ± 0.23 | 1.2 ± 0.097
56 | Cc1nc(NC(=O)N2CCCC2C(N)=O)sc1-c1ccnc(C(C)(C)C(F)(F)F)c1 (configuration not stated) [Alpelisib (BYL719)] | 0.983 ± 0.067 | 0.934 ± 0.11
